From PubChem
An excerpt weighted towards active compounds, which were near 0.5% of everything screened.
CBFb RUNX1 block = CBF-beta/RUNX1 interaction disruption. 230,000 tested, under 10 active. Potency, µM (top dose mostly 59.8 µM), inactives show top-dose activity, negative = inhibition, hits mostly inhibitors. Q01196+Q13951. AlphaScreen CBFb-His/RUNX1-biotin binding, biochemical; note: % of control where 0% means no effect
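CBF-beta (His) and RUNX1 (biotin), 30 nM each; 20 min preassociation; + compound, 15 min; + beads 50 ng each (Ni, streptavidin), 90 min; RT; AlphaScreen read.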
ERK EGF inh = inhibitors of EGF-stimulated ERK signaling pathway | HEK293-V1b, EGF-stimulated phospho-ERK AlphaScreen | Potency, µM (titrated, usually from 11.5 µM), for inactives: at the highest dose activity change, negative = inhibition, most hits filed as inhibitors | 130,000 tested, 0.41% active | AID 1454;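 note: potency is the fitted concentration of half-maximal effect; plate controls were stimulated vehicle wells for no effect and unstimulated vehicle basal for full effect; nearly all actives have a fitted effect of over 55% in size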
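EGF-stimulated (25 nM, 5 min) phospho-ERK in HEK293 cells stably expressing V1b, cells pretreated 30 min with compound at 37C. Homogeneous AlphaScreen read on lysates.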
GoLoco inh red = RGS12 GoLoco-Gai1 interaction inhibition. P63096. Gai1:RGS12 GoLoco peptide FP, rhodamine, 10 min. Potency, µM (series often up to 61.6 µM), inactives show top-dose activity, negative = inhibition, hits mostly inhibitors. 230,000 tested, 0.44% active. AID 880; active = well fitted inhibition curve with a large enough effect, not every such curve was filed as active; inactive = no such curve, though single readings can be large or run the other way; note: potency is the fitted concentration of half-maximal effect; % is set by controls: 0 for no effect and ±100 for the full control effect; nearly all actives have a fitted effect of over 30% in size
Target sequence (P63096 whole entry, looked up): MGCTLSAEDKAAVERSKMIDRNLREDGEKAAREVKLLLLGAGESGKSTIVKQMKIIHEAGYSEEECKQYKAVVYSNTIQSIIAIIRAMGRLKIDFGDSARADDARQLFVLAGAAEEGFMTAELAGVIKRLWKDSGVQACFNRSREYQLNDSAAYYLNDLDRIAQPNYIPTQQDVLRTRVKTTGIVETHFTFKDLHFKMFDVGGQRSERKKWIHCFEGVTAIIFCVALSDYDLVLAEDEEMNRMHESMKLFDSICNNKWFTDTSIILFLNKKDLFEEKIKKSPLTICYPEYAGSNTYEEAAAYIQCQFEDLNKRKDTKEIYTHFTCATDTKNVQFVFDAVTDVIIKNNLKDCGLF
Starred values were filed as active, the others as inactive; ? = inconclusive; . = not tested or not shown; [ ] = another dose, or the depositor's remark. Unless noted, calls come from the whole dose curve; as a rule, active = well fitted curve in the direction sought with a large enough effect; inconclusive = small, poorly fitted or top-dose-only effect, or another doubt; inactive = no such curve, though single readings can be large; an effect the other way counts as inactive or inconclusive.

SMILES | CBFb RUNX1 block | ERK EGF inh | GoLoco inh red
COc1ccc2c(c1)O[C@@H](c1ccc3c(c1)OCO3)[C@H](OC(=O)N[C@H](C)C1CCCCC1)C2=O | -2% | -1% | 32µM*
COc1ccc(/C=C(/C(=O)c2ccc(Cl)cc2Cl)n2cncn2)cc1 | 1% | . | 3%
CC(C)N1C(=O)S/C(=C/c2ccc(Sc3nc4ccccc4[nH]3)o2)C1=O | -2% | ? | 9%
O=C(O)c1cccc(NC2=C(Cl)C(=O)c3ccccc3C2=O)c1 | -13% | ? | 14µM*
COc1ccc2[nH]c(O)c(N=O)c2c1 | 9% | -10% | 16µM*
Cc1nnc(SCc2nc3scc(-c4ccccc4)c3c(=O)[nH]2)s1 | -1% | -5%[57.5 µM] | 54%
Cc1ccc(NC2=C(NC(=O)c3ccccc3)C(=O)c3ccccc3C2=O)cc1Cl | . | 16µM* | -14%
Cc1cccc(O)c1 | 0% | . | 3%
CC[C@H](C)[C@H](NC(=O)[C@H](CC(C)C)NC(=O)[C@@H](N)CO)C(=O)NCC(=O)N[C@@H](CCCN=C(N)N)C(=O)N[C@@H](CC(C)C)C(=O)O | 27% | . | .
CCCCCCCCCCCCCCCC(=O)OC[C@@H](COP(=O)([O-])OCC[N+](C)(C)C)OC(=O)CCCCCCCCCCCCCCC | -28% | . | .
CC[C@H](C)[C@H](NC(=O)[C@@H](NC(=O)[C@@H](CC(=O)NO)Cc1ccccc1)[C@@H](C)CC)C(=O)O | 10% | . | .
O=c1c2ccccc2sn1-c1cc(S(=O)(=O)N2CCOCC2)ccc1N1CCCC1 | 4% | . | -70%
c1ccc2[nH]c(SN3CCOCC3)nc2c1 | 12% | . | 8.9µM*
O=C(O)c1ccccc1-c1oc2cc(O)ccc2c(=O)c1Oc1ccccc1 | -20% | 10% | -23%
CC(C)(C)C(=O)OCC(=O)C1CCC2C3CCC4=CC(=O)CCC4(C)C3CCC12C (stereo unspecified) | 5% | . | 2%
Cc1cc(N(C)C)ccc1N=Nc1ccc2ncccc2c1 | . | 20µM* | 23%
CCCCN1C(=O)c2ccc(C(=O)Nc3cccc(C)c3C)cc2C1=O | -1% | . | 2%
NNC(=O)c1cc(-c2cccs2)nc2ccccc12 | -3% | 7%[57.5 µM] | 6%
CC(C)(C)C(=O)NC(=S)NNC(=O)c1sc2ccccc2c1Cl | 3% | 13µM* | 9%
Cc1cc2ccccn2c1C(=O)c1cccc([N+](=O)[O-])c1 | -24% | 6% | 1%
O=C(Nc1cccnc1)c1cccc(S(=O)(=O)N2CCc3ccccc32)c1 | 6% | 1% | -1%
COCc1cc(O)c(O)c(O)c1-c1c(COC)cc(O)c(O)c1O | . | . | -17%
C=C1CCC2C(C)(CO)C(O)CCC2(C)C1C/C=C1\C(=O)OCC1O (stereo unspecified) | 14%[21.7 µM] | -8% | 2%
O=C1C(NS(=O)(=O)c2cccs2)=C(N2CCN(c3cccc(Cl)c3)CC2)C(=O)c2ccccc21 | ? | . | -2%
Cc1ccc(-c2csc(N/N=C/c3ccco3)n2)cc1 | -22% | . | 5%
SMILES | CBFb RUNX1 block | ERK EGF inh | GoLoco inh red
CCN(CC)c1ccc(N=Nc2ncn[nH]2)cc1 | ? | 7% | 43%
N[C@H](C(=O)O)C1C(C(=O)O)C1C(=O)O (stereo partly specified) | ? | . | 14%
CCCCC1=CC2=C(OC(C)=O)C(=O)C(C)(OC(=O)CCC(=O)OC)C(=O)C2=CO1 (stereo unspecified) | -6% | -1% | 1%
O=C(O)c1ccc(NC2=C(Cl)C(=O)c3ccccc3C2=O)cc1 | ? | 10µM* | -14%
CCC/C=C(\CCC)C(NS(=O)(=O)CC12CCC(CC1=O)C2(C)C)c1ccc(C(=O)OC)cc1 (stereo unspecified) | 5% | 3% | -15%
O=S(=O)(Nc1nc2ccccc2nc1N1CCN(c2ccccc2)CC1)c1ccc(F)cc1 | -12% | -3% | 27%
OC[C@H]1O[C@@H](n2cnc3c(N[C@H]4C[C@H]5CC[C@@H]4C5)ncnc32)[C@H](O)[C@@H]1O | 13% | . | 4%
COc1cc2ccc(=O)oc2cc1OCC(O)C(C)(C)O (stereo unspecified) | 3% | -11%[57.5 µM] | 5%
O=S1(=O)C2CC3CCC2(CN1Cc1cccc(F)c1)O3 (stereo unspecified) | -6% | . | .
CC1(C)O[C@@H]2O[C@H]([C@H](O)CO/N=C3/[C@H]4O[C@@H]4[C@@H](O)[C@H]4[C@H]3CCn3c(=O)n(-c5ccccc5)c(=O)n34)[C@@H](O)[C@@H]2O1 | 13%[13.1 µM] | . | .
Cc1ccc(N2C(=O)C3CC(c4ccccc4)=C4C5C=CC(C6C(=O)N(c7ccc(C)cc7C)C(=O)C56)C4C3C2=O)c(C)c1 (stereo unspecified) | -9% | . | 32µM*
NC(=O)C/C=C\CC(N)=O | . | . | -4%[14.2 µM]
CCOC(=O)N1CCc2c(sc(NC(=O)CN3CCOCC3)c2C(=O)Nc2ccccc2)C1 | 7% | 35µM* | 9%
CSC1=NC2C(N1)N(C)C(=O)N2C (stereo unspecified) | -2% | . | 16µM*
Cc1cccc(Nc2nc(NCc3ccco3)c3ccccc3n2)c1 | 0% | 28µM* | -4%
